Results as given in PubChem BioAssay (NCI).
About 79,000 compounds went through this panel and 15% of them were active in at least one assay; those are over-represented in the sample as a whole. Values without a mark were called inactive. Active and inactive are the calls of the source. Cut-off read from the data, not from the text of the source: active = growth inhibition above about 70%; inactive = the rest.

Columns and labels:
[1] = NCI Yeast Anticancer Drug Screen. Data for the rad52 strain (AID 147);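 note: 0% = growth of vehicle-treated control cultures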; conditions: S. cerevisiae rad52 mutant growth inhibition, active compounds read high
In short: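 Measured: yeast growth inhibition. System: strain with a defined DNA damage repair alteration. Reference: vehicle-treated control cultures.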

[2] = NCI Yeast Anticancer Drug Screen. Data for the wt1 strain (AID 149);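 note: 0% = growth of vehicle-treated wt1 cultures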; conditions: S. cerevisiae wt1 strain (SPY 50644) growth inhibition, active compounds read high
In short: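 Using yeast strain wt1, compound-induced growth inhibition was determined against vehicle-treated cultures.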

[3] = NCI Yeast Anticancer Drug Screen. Data for the rad50 strain (AID 155);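 note: 0% = growth of vehicle-only cultures of the same strain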; conditions: S. cerevisiae rad50 strain growth inhibition, active compounds read high
In short: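 Relative growth inhibition (compound vs vehicle) was measured in yeast with a defined repair-gene alteration.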

[4] = NCI Yeast Anticancer Drug Screen. Data for the mec2-1 strain (AID 157); conditions: S. cerevisiae mec2-1 strain, active compounds read high
In short: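 Test agents were screened against the mec2-1 yeast strain, with defined DNA repair or cell cycle alteration. Growth was scored as inhibition against vehicle-only controls.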

[5] = NCI Yeast Anticancer Drug Screen. Data for the rad14 strain (AID 159);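 note: 0% = growth of vehicle-treated control cultures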; conditions: S. cerevisiae rad14 strain growth inhibition, active compounds read high
In short: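 Screen for anticancer potential: a yeast strain altered in DNA damage repair is grown with compound, and reduced growth is quantified against vehicle controls.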

[6] = NCI Yeast Anticancer Drug Screen. Data for the sgs1 mgt1 strain (AID 161);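 note: 0% = growth of cultures given vehicle only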; conditions: S. cerevisiae sgs1 mgt1 strain, active compounds read high
In short: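 Read-out: growth inhibition vs vehicle controls. Cells: mutant yeast strain deficient in DNA damage repair.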

[7] = NCI Yeast Anticancer Drug Screen. Data for the cln2 rad14 strain (AID 165);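 note: 0% = growth equal to vehicle treated cultures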; conditions: S. cerevisiae cln2 rad14 strain, active compounds read high
In short: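 Growth of compound-exposed yeast (cln2 rad14 genotype) measured and expressed as inhibition relative to vehicle.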

[8] = NCI Yeast Anticancer Drug Screen. Data for the bub3 strain (AID 167); conditions: S. cerevisiae bub3 mutant strain, active compounds read high
In short: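 Screening used yeast with an engineered genetic alteration affecting cell cycle control. Compound-exposed cultures were compared with vehicle cultures, and reduced growth was taken as inhibition.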

[9] = NCI Yeast Anticancer Drug Screen. Data for the wt2 strain (AID 169);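 note: 0% = growth of vehicle-treated yeast cultures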; conditions: S. cerevisiae wt2 strain growth inhibition, active compounds read high
In short: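 Genetically defined yeast strains from a DNA-repair/cell-cycle panel were used. Compound-exposed yeast growth was measured, and the inhibition was calculated relative to vehicle treatment.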

[10] = NCI Yeast Anticancer Drug Screen. Data for the mlh1 strain (AID 171);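 note: 0% = growth of vehicle-treated control cultures of the same strain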; conditions: S. cerevisiae mlh1 strain growth inhibition, active compounds read high
In short: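 Here the genetically defined yeast mutant is grown with each compound, and the extent to which its growth falls below that of vehicle-exposed cells is reported.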

[11] = NCI Yeast Anticancer Drug Screen. Data for the sgs1 strain (AID 173);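 note: 0% = growth of vehicle-only control cultures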; conditions: S. cerevisiae sgs1 mutant, active compounds read high
In short: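 Relative growth inhibition, referenced to vehicle, was determined in a yeast strain with a defined alteration affecting DNA damage repair or cell cycle control after compound exposure.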

[12] = NCI Yeast Anticancer Drug Screen. Data for the mlh1 rad18 strain (AID 175); conditions: S. cerevisiae mlh1 rad18 strain growth inhibition, active compounds read high
In short: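 In this whole-cell yeast screen, a strain with altered DNA damage repair is challenged with compound, and its growth is measured against matched vehicle-treated controls.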

[13] = NCI Yeast Anticancer Drug Screen. Data for the rad18 strain (AID 177); conditions: S. cerevisiae rad18 mutant growth inhibition, active compounds read high
In short: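 Screen uses a yeast strain with a defined lesion in DNA damage repair; compound effect is read as loss of growth compared to untreated vehicle cultures.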

[14] = at 5.0 µM (retest, dose inferred, filed as 0.5)
[15] = at 50.0 µM (retest, dose inferred, filed as 5.0)

SMILES: S=c1cn[nH]c2ccc(Br)cc12
- growth inhibition ([1]; at 1.2 µM): -1%
- growth inhibition ([1]; at 3.7 µM): 8%
- growth inhibition ([1]; at 11.0 µM): 10%
- growth inhibition ([1]; at 33.0 µM): 52%
- growth inhibition ([1]; at 100.0 µM): 74% (active)
- growth inhibition ([2]; at 1.2 µM): -5%
- growth inhibition ([2]; at 3.7 µM): -6%
- growth inhibition ([2]; at 11.0 µM): -11%
- growth inhibition ([2]; at 33.0 µM): 1%
- growth inhibition ([2]; at 100.0 µM): 43%
- growth inhibition ([3]; at 1.2 µM): -3%
- growth inhibition ([3]; at 3.7 µM): -9%
- growth inhibition [3, 14]: -152%
- growth inhibition ([3]; at 11.0 µM): 13%
- growth inhibition ([3]; at 33.0 µM): 78% (active)
- growth inhibition [3, 15]: 66%
- growth inhibition ([3]; at 50.0 µM): 69.5%
- growth inhibition ([3]; at 100.0 µM): 85% (active)
- growth inhibition ([4]; at 1.2 µM): 2%
- growth inhibition ([4]; at 3.7 µM): -3%
- growth inhibition [4, 14]: -53%
- growth inhibition ([4]; at 11.0 µM): -6%
- growth inhibition ([4]; at 33.0 µM): 8%
- growth inhibition [4, 15]: -9%
- growth inhibition ([4]; at 50.0 µM): 56.3%
- growth inhibition ([4]; at 100.0 µM): 53%
- growth inhibition ([5]; at 1.2 µM): 2%
- growth inhibition ([5]; at 3.7 µM): 4%
- growth inhibition ([5]; at 11.0 µM): 5%
- growth inhibition ([5]; at 33.0 µM): 30%
- growth inhibition ([5]; at 100.0 µM): 62%
- growth inhibition [6, 14]: -58%
- growth inhibition [6, 15]: 61%
- growth inhibition ([6]; at 50.0 µM): 68.9%
- growth inhibition [7, 14]: -68%
- growth inhibition [7, 15]: -20%
- growth inhibition ([7]; at 50.0 µM): 35.9%
- growth inhibition ([8]; at 1.2 µM): -12%
- growth inhibition ([8]; at 3.7 µM): -9%
- growth inhibition [8, 14]: -79%
- growth inhibition ([8]; at 11.0 µM): -12%
- growth inhibition ([8]; at 33.0 µM): 52%
- growth inhibition [8, 15]: 60%
- growth inhibition ([8]; at 50.0 µM): 77% (active)
- growth inhibition ([8]; at 100.0 µM): 72% (active)
- growth inhibition ([9]; at 1.2 µM): -4%
- growth inhibition ([9]; at 3.7 µM): -3%
- growth inhibition ([9]; at 11.0 µM): -5%
- growth inhibition ([9]; at 33.0 µM): 20%
- growth inhibition ([9]; at 100.0 µM): 40%
- growth inhibition ([10]; at 1.2 µM): 4%
- growth inhibition ([10]; at 3.7 µM): -7%
- growth inhibition ([10]; at 11.0 µM): -5%
- growth inhibition ([10]; at 33.0 µM): 46%
- growth inhibition ([10]; at 100.0 µM): 73% (active)
- growth inhibition ([11]; at 1.2 µM): -2%
- growth inhibition ([11]; at 3.7 µM): -6%
- growth inhibition ([11]; at 11.0 µM): -5%
- growth inhibition ([11]; at 33.0 µM): 61%
- growth inhibition ([11]; at 100.0 µM): 85% (active)
- growth inhibition [12, 14]: -109%
- growth inhibition [12, 15]: 75% (active)
- growth inhibition ([12]; at 50.0 µM): 85.6% (active)
- growth inhibition ([13]; at 1.2 µM): 0%
- growth inhibition ([13]; at 3.7 µM): 2%
- growth inhibition ([13]; at 11.0 µM): 26%
- growth inhibition ([13]; at 33.0 µM): 86% (active)
- growth inhibition ([13]; at 100.0 µM): 89% (active)
